The entries come from a sample that favours hits as a whole.
IDE exosite inh: displaces the probe from the exo-site of human IDE; P14735; purified IDE, FL-6b probe fluorescence polarization; stronger effect = lower value; z-score at 20 µM; hit rate 6.3% among 17,000; AID 1259349;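 active = z-score of -3 or lower, meaning strong loss of probe binding signal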;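 note: His-tagged human IDE residues 42-1019 made in E. coli with 30 nM FL-6b probe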
Large screens that a line does not name were inactive; ! = a repeat was not active.

O=C(CC1CC1)N1CC(=O)N2[C@H](CO)[C@@H](c3ccc(C#Cc4cccc(F)c4)cc3)[C@H]2C1	none
CCC(=O)N(C)C[C@@H]1[C@H](c2ccc(-c3ccccc3F)cc2)[C@H](CO)N1C(C)=O	none
N#Cc1ccc(-c2ccc([C@@H]3[C@@H]4CN(S(=O)(=O)Cc5ccccc5)C[C@H]3N4)cc2)cc1	none
CCCC(=O)Nc1ccc2c(c1)OC[C@@H](C)NC[C@H](C)[C@H](OC)CN(C)C2=O	none
CCC(=O)Nc1ccc2c(c1)C(=O)N(C)C[C@H](OC)[C@H](C)CN(Cc1nccs1)[C@@H](C)CO2	none
COc1ccc(-c2ccc([C@@H]3[C@H]4CN(C(=O)NC(C)C)CC(=O)N4[C@H]3CO)cc2)cc1	none
CCCC#Cc1ccc([C@H]2[C@@H](CO)N(C(=O)NC(C)C)[C@@H]2CNC(C)=O)cc1	none
CCNC(=O)[C@@H]1[C@@H](CO)[C@@H]2Cn3c(cccc3=O)[C@@H]2N1C(=O)CC1CC1	none
C[C@@H](O)C#Cc1ccc([C@H]2[C@@H](CO)N3CCCCN(C(=O)c4ccc(F)cc4)C[C@H]23)cc1	none
O=C(c1ccc(F)cc1)N1CC(=O)N2[C@@H](CO)[C@@H](c3ccc(C4=CCCC4)cc3)[C@@H]2C1	none
CCS(=O)(=O)N1CCCCN2[C@H](C1)[C@@H](c1ccc(-c3ccccc3C)cc1)[C@@H]2CO	IDE exosite inh -8.8
O=C(C1CCOCC1)N1CC(=O)N2[C@@H](CO)[C@@H](c3ccc(-c4ccccc4F)cc3)[C@@H]2C1	none
O=S(=O)(c1ccc(F)cc1)N1CCCCN2[C@H](C1)[C@H](c1ccc(-c3ccccc3)cc1)[C@@H]2CO	none
Cn1cnc(S(=O)(=O)N2CCCCN3[C@H](C2)[C@H](c2ccc(-c4ccc(F)cc4)cc2)[C@@H]3CO)c1	none
O=S(=O)(c1ccccc1F)N1CCCCN2[C@H](C1)[C@@H](c1ccc(-c3cncnc3)cc1)[C@@H]2CO	none
COc1ccccc1S(=O)(=O)N[C@H]1C=C[C@H](CC(=O)N2CCOCC2)O[C@@H]1CO	none
CCC(=O)N1[C@H](CNC(=O)CN(C)C)[C@@H](c2ccc(C3=CCCC3)cc2)[C@@H]1CO	none
COc1ccccc1-c1ccc([C@@H]2[C@H]3CN(S(=O)(=O)c4cn(C)cn4)CCCCN3[C@H]2CO)cc1	IDE exosite inh -8.4
O=S(=O)(c1ccccc1)N1CCCCN2[C@@H](CO)[C@@H](c3ccc(C#Cc4cccnc4)cc3)[C@@H]2C1	none
CC(C)NC(=O)N1[C@@H](CO)[C@@H](c2ccccc2)C12CN(C(=O)c1ccccn1)C2	none
Cc1ccccc1S(=O)(=O)N1CCCCN2[C@H](CO)[C@H](c3ccc(-c4cccnc4)cc3)[C@@H]2C1	none
COc1ccc(-c2ccc([C@@H]3[C@H](CO)N4C(=O)CN(C(=O)NC(C)C)C[C@@H]34)cc2)cc1	none
COCC#Cc1ccc([C@H]2[C@@H](CO)N3CCCCN(S(=O)(=O)c4ccccc4F)C[C@H]23)cc1	none
COc1ccc([C@H]2C/C=C\C[C@H](c3cccc(Cl)c3)NC(=O)[C@@H](c3ccccc3)CC(=O)N2)c(OC)c1	none
COc1cccc(-c2ccc([C@H]3[C@@H](CO)N4C(=O)CN(C(=O)C5CCCCC5)C[C@@H]34)cc2)c1	IDE exosite inh -6.3
CO[C@H]1CN(C)C(=O)c2cc(NC(=O)C3CCOCC3)ccc2OC[C@H](C)NC[C@H]1C	none
COc1ccc(NC(=O)N2CCCCN3[C@H](CO)[C@H](c4ccc(-c5ccccc5C)cc4)[C@@H]3C2)cc1	none
COc1ccc2c3c([nH]c2c1)[C@@H](CO)N(CC1CC1)CC31CN(C(=O)NC2CCCC2)C1	none
CN(C)CC#Cc1ccc([C@H]2[C@H]3CN(C(=O)Cc4cccnc4)CC(=O)N3[C@H]2CO)cc1	none
COc1ccccc1C#Cc1ccc([C@@H]2[C@H]3CN(S(C)(=O)=O)CCCCN3[C@H]2CO)cc1	IDE exosite inh -12
O=C1CN(Cc2ccccc2)C[C@H]2[C@H](c3ccc(Br)cc3)[C@@H](CO)N12	none
CN(C)C(=O)c1ccc(-c2ccc([C@@H]3[C@@H](CO)N4C(=O)CN(C(=O)C5CC5)C[C@H]34)cc2)cc1	none
CS(=O)(=O)N1CCCCN2[C@H](C1)[C@H](c1ccc(Br)cc1)[C@@H]2CO	none
COc1cccc(CN2[C@@H]3CNC[C@H]2[C@H]3c2ccc(-c3ccccc3OC)cc2)c1	IDE exosite inh -3.4
O=C(c1cnccn1)N1CC(=O)N2[C@H](CO)[C@H](c3ccc(-c4ccc(F)cc4)cc3)[C@@H]2C1	none
O=C(c1cnccn1)N1CC(=O)N2[C@H](CO)[C@H](c3ccc(C#CC4CC4)cc3)[C@@H]2C1	none
CCCNC(=O)N1CC(=O)N2[C@H](C1)[C@H](c1ccc(-c3cccc(C)c3)cc1)[C@@H]2CO	IDE exosite inh -14
CCS(=O)(=O)N1CCCCN2[C@@H](CO)[C@@H](c3ccc(-c4ccccc4C)cc3)[C@@H]2C1	IDE exosite inh -14.5
CN(C)CC(=O)N1[C@@H](C#N)[C@@H](c2ccc(-c3ccc(C(=O)N(C)C)cc3)cc2)[C@@H]1CO	none
O=C(NC[C@H]1[C@H](c2ccccc2)[C@@H](CO)N1C(=O)C1CC1)NC1CCCC1	none
O=C(c1ccccc1)N1CC(=O)N2[C@H](CO)[C@H](c3ccc(C4=CCCC4)cc3)[C@@H]2C1	none
Cc1ccc(S(=O)(=O)N2C[C@H](O)COC[C@H]3O[C@@H](CC(=O)N4CCc5ccccc5C4)CC[C@@H]32)cc1	none
CN(C)CC(=O)N1[C@H](C#N)[C@H](c2ccc(-c3ccccc3F)cc2)[C@@H]1CO	none
O=C(c1ccc(F)cc1)N1CCCCN2[C@H](CO)[C@H](c3ccc(/C=C/c4ccccc4)cc3)[C@@H]2C1	none
O=C(C1CC1)N1CC(=O)N2[C@@H](CO)[C@@H](c3ccc(C#Cc4cccc(F)c4)cc3)[C@@H]2C1	IDE exosite inh -4.7
COc1ccccc1-c1ccc(C2[C@H]3CNC[C@@H]2N3Cc2cc(-c3ccccc3)on2)cc1 (stereo partly specified)	none
O=C(CC1CC1)N1CC(=O)N2[C@@H](CO)[C@@H](c3ccc(C#Cc4ccccc4)cc3)[C@@H]2C1	IDE exosite inh -11
CS(=O)(=O)N1[C@H](C#N)[C@@H](c2ccccc2)[C@@H]1CO	none
O=C(O)C[C@H]1C[C@H]2c3cc(NC(=O)Cc4ccncc4)ccc3O[C@H]2[C@H](CO)O1	none
CCCNC(=O)N1CC(=O)N2[C@H](CO)[C@H](c3ccc(-c4ccccc4)cc3)[C@@H]2C1	none
O=C(c1ccccc1F)N1CC(=O)N2[C@H](C1)[C@@H](c1ccc(-c3ccccc3)cc1)[C@@H]2CO	IDE exosite inh -3.25
CN1C(=O)c2cc(NC(=O)c3ccc(C(F)(F)F)cc3)ccc2OC[C@H]2O[C@H](CC(=O)NCc3ccc4c(c3)OCO4)CC[C@@H]21	none
O=S(=O)(c1cccs1)N1CCCCN2[C@H](C1)[C@H](c1ccc(C3=CCCC3)cc1)[C@@H]2CO	none
O=C(C1CC1)N1CC(=O)N2[C@H](CO)[C@@H](c3ccc(-c4ccccc4F)cc3)[C@H]2C1	none
N#C[C@@H]1[C@H](c2ccccc2C2=CCCC2)[C@@H](CO)N1C(=O)C1CC1	none
Cc1ccccc1-c1ccc([C@@H]2[C@@H](CO)N3CCCCN(S(=O)(=O)c4ccc(F)cc4)C[C@@H]23)cc1	IDE exosite inh -18
N#C[C@H]1[C@@H](c2ccc(C#CCC3CCCC3)cc2)[C@@H](CO)N1C(=O)c1ccccn1	none
COc1ccccc1-c1ccccc1[C@@H]1[C@H](C#N)N(C(=O)C2CCOCC2)[C@H]1CO	none
